About 79,000 compounds went through this panel and 15% of them were active in at least one assay; those are over-represented in the sample as a whole. No stated cut-off is given here; in the data, active means growth inhibition above about 70%; inactive means the rest.
How the values were obtained:
[1] = NCI Yeast Anticancer Drug Screen. Data for the rad50 strain (AID 155);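 further: 0% = growth of vehicle-only cultures of the same strain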; settings: S. cerevisiae rad50 strain growth inhibition; at 50.0 µM; active compounds read high
How it was run: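 Genetically altered yeast (DNA repair pathway); compound treatment; growth inhibition vs vehicle ctrl.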

[2] = NCI Yeast Anticancer Drug Screen. Data for the mec2-1 strain (AID 157); settings: S. cerevisiae mec2-1 strain, at 50.0 µM, active compounds read high
How it was run: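 Yeast mec2-1 mutant treated with compound. Readout: growth inhibition vs vehicle controls.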

[3] = NCI Yeast Anticancer Drug Screen. Data for the sgs1 mgt1 strain (AID 161);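 further: 0% = growth of cultures given vehicle only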; settings: S. cerevisiae sgs1 mgt1 strain, at 50.0 µM, active compounds read high
How it was run: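 Read-out: growth inhibition vs vehicle controls. Cells: mutant yeast strain deficient in DNA damage repair.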

[4] = NCI Yeast Anticancer Drug Screen. Data for the cln2 rad14 strain (AID 165);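 further: 0% = growth equal to vehicle treated cultures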; settings: S. cerevisiae cln2 rad14 strain, at 50.0 µM, active compounds read high
How it was run: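 cln2 rad14 yeast strain; compound exposure; growth inhibition read vs vehicle controls.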

[5] = NCI Yeast Anticancer Drug Screen. Data for the bub3 strain (AID 167); settings: S. cerevisiae bub3 mutant strain, at 50.0 µM, active compounds read high
How it was run: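 Yeast carrying a defined mutation is treated with each compound, and growth is compared with that of vehicle-exposed cells to give inhibition.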

[6] = NCI Yeast Anticancer Drug Screen. Data for the mlh1 rad18 strain (AID 175); settings: S. cerevisiae mlh1 rad18 strain growth inhibition; at 50.0 µM; active compounds read high
How it was run: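 Yeast w/ defined DNA-repair lesions; compound exposure; growth vs vehicle controls → % inhibition.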

Measured: growth inhibition

CCOC(=O)C(/C=N/Nc1ccc([N+](=O)[O-])cc1[N+](=O)[O-])Oc1cccc(OC)c1 (stereo unspecified)
inactive: [1] -8.85% | [2] -8.4% | [3] -19.8% | [4] -15.1% | [5] -8.75% | [6] -1.55%

Cc1noc2cccc(OCc3ccccc3)c12
inactive: [1] -32.2% | [2] -40.5% | [3] 5.4% | [4] -0.6% | [5] 17.4% | [6] -9.2%

CC(CC(O)CCCN(C)C)CC(C)(C)C (stereo unspecified)
inactive: [1] 46.5% | [2] 39.8% | [3] 43.4% | [4] 22.1% | [5] 24.3% | [6] 37.5%

c1ccc2c(c1)Cc1c-2n[nH]c1-c1[nH]nc2c1Cc1ccccc1-2
inactive: [1] 26.6% | [2] 8.85% | [3] 34.8% | [4] 22.3% | [5] 16% | [6] 55.2%

CN(C)CCCC1(O)c2ccccc2Sc2cc(Cl)ccc21 (stereo unspecified)
inactive: [1] 12.9% | [2] 12.9% | [3] 17.9% | [4] 18.6% | [5] 12.7% | [6] 25.9%

O[C@H]1[C@H]2c3cc4c(cc3CN3CCC(C[C@@H]1O)[C@H]23)OCO4 (stereo partly specified)
inactive: [1] 3.05% | [2] -6.5% | [3] 9.65% | [4] 20.3% | [5] 3.4% | [6] 9.3%

COC(=O)c1cc2c(cc1CC(Cc1ccc3c(c1)CCC3)C(=O)OC)CCC2 (stereo unspecified)
inactive: [1] 27.9% | [2] 1.25% | [3] -21.6% | [4] -34.1% | [5] 3.95% | [6] -4.65%

CC(C)=CCC/C(C)=C/COC(=O)N(c1ccccc1)c1ccccc1
inactive: [1] 5.95% | [2] -0.1% | [3] 3.9% | [4] -47% | [5] 3.6% | [6] -1.15%

Clc1ccc(/C=C/c2nc3ccccc3s2)cc1Cl
inactive: [1] -13.8% | [2] -23.6% | [3] 3.1% | [4] 9.95% | [5] 27.2% | [6] -16.2%

O=C1C(=S)Nc2cccc(F)c21
inactive: [1] 38% | [2] 45% | [3] 33.2% | [4] -3.65% | [5] 43.7% | [6] 33%

CCC1(COC(NC(=O)c2ccccc2)(C(F)(F)F)C(F)(F)F)COC1
inactive: [1] -14.2% | [2] -1.9% | [3] -32.2% | [4] 14.1% | [5] -24.2% | [6] 7.05%

COc1ccc2c(c1)[n+](=O)c(C(=O)C/C(=N/OCCCc1ccccc1)C(=O)NC13CC4CC(CC(C4)C1)C3)c(C)n2[O-]
inactive: [1] -1.3% | [2] -3.2% | [3] -19.4% | [4] 17.1% | [5] 3.85% | [6] -4.6%

O=C(O)/C(=C(\CO)c1ccccc1)c1ccccc1
inactive: [1] 7.15% | [2] 9.25% | [3] 11% | [4] 24.4% | [5] 3.25% | [6] 26.7%

Oc1ccc(Cl)cc1C1=NC(/N=C\c2ccccc2)=NC(c2ccccc2)C1 (stereo unspecified)
inactive: [1] -0.7% | [2] -4.05% | [3] -43% | [4] -8.1% | [5] -36.8% | [6] -45%

C#CCC[N+](C)(C)C
inactive: [1] -0.75% | [2] -12.5% | [3] -5.2% | [4] 11.2% | [5] -7.45% | [6] 4.55%

CCOC(=O)C(c1ccc(C)cc1)C(Cl)(Cl)Cl (stereo unspecified)
inactive: [1] 2.45% | [2] -9.55% | [3] 3.85% | [4] -1.05% | [5] -11.5% | [6] 26.4%

NCCCOc1ccccc1
inactive: [1] -3.6% | [2] -7.8% | [3] -5.1% | [4] -10.3% | [5] -7.05% | [6] -9.35%

CC1=CC2=NC(=O)C(c3ccccc3)C(=O)N2C=C1 (stereo unspecified)
inactive: [1] -1.05% | [2] -27.4% | [3] -9.95% | [4] 12.8% | [5] 7.5% | [6] -19.8%

COC(=O)N1C(C#N)=CCc2ccccc21
inactive: [1] 26.4% | [2] 31.2% | [3] 16.9% | [4] -6.25% | [5] 3.8% | [6] 5.65%

Cc1ccc(N=NC(C2=NC(=O)CS2)c2nc3ccccc3[nH]2)cc1 (stereo unspecified)
inactive: [1] -55% | [2] -31% | [3] -52.8% | [4] -44.8% | [5] -56% | [6] -73.8%

O=C(CO)c1ccc([N+](=O)[O-])cc1
inactive: [1] 16.8% | [2] 34.3% | [3] 1.85% | [4] 7.5% | [5] 13.4% | [6] 40.4%

— PubChem BioAssay (NCI)
